# ± gives the standard deviation of the averaged measurements. The full ranking holds about 33,000 sequences; the median of “E-score (rank enrichment, -0.5 to 0.5)” is about -0.0043, and the highest 2% start at about 0.24. Only a selection was taken, and the highest values are over-represented in it overall.
# System: 2Sp-muMax20 (muMax20 with two 2,6-bis(methyl)pyridine Cys staples)
# Test: PBM 8-mer E-score (E-score (rank enrichment, -0.5 to 0.5)); higher = stronger preferential binding
# Protocol: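 Protein binding microarray (universal PBM chip covering all 10-mers in fixed probe flanks) with chemically synthesized human Max(13-93) bHLH-LZ analogs (not full-length Max) bearing noncanonical residues (hArg, Tha, Aib, Nle at 65) and aromatic Cys staples. Read-out per 8-mer (and its reverse complement): E-score (rank-based enrichment, -0.5 to 0.5) and Z-score of median probe intensity.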
row,Sequence,PBM 8-mer E-score
1,ACGCGAAT,0.0678 ± 0.068
2,ACCTCCCA,-0.071 ± 0.0025
3,TAGCGCTA,-0.00743 ± 0.0017
4,CTGTGAAA,-0.00932 ± 0.11
5,CCCGTCCC,-0.0481 ± 0.028
6,GTAATTAC,0.177 ± 0.0081
7,CACACGCA,0.0795 ± 0.072
8,AAAGGCCG,0.281
9,CGCGGTCA,-0.174 ± 0.092
10,ACTATATA,0.254 ± 0.018
11,CCATCGAC,-0.131 ± 0.028
12,CCTAGTAG,0.00183 ± 0.043
13,AGCACCAG,-0.0554 ± 0.022
14,GATAATCC,-0.0127 ± 0.051
15,GTATATCA,0.0652 ± 0.016
16,GGCCTATA,-0.243 ± 0.01
17,AAGCTGCT,-0.0983 ± 0.048
18,ATAAAAAC,0.116 ± 0.046
19,GCAATCCC,0.107 ± 0.035
20,ACCCCGCC,0.284 ± 0.099
21,GTATCAGA,-0.0699 ± 0.043
22,CTATATAC,0.204 ± 0.022

row,Sequence,PBM 8-mer E-score
1,AGCACATC,0.0563 ± 0.062
2,AGCATGCA,0.301 ± 0.023
3,GTAATCTA,0.259 ± 0.056
4,ACCCTCGT,0.00159 ± 0.081
5,AATAGATT,0.117 ± 0.049
6,CAGTGCGG,-0.189 ± 0.025
7,GCATGCAC,0.216 ± 0.023
8,CCCGTAGA,-0.219 ± 0.0027
9,AGTCATAG,0.0709 ± 0.034
10,GTTTCAAA,0.073 ± 0.063
11,TTATTGAA,0.3 ± 0.049
12,TAATACGA,-0.0384 ± 0.02
13,CAGTCTCA,-0.0913 ± 0.013
14,GCCCACAC,0.076 ± 0.018
15,TAGGATAA,0.0706 ± 0.063
16,CTGCAACC,-0.145 ± 0.031
17,CACATGCG,0.166 ± 0.097
18,AGAACGGC,0.0294 ± 0.038
19,ATTGAGGC,0.167 ± 0.021
20,GGCGCGTA,0.126 ± 0.013
21,CATGCACG,0.0888 ± 0.024
22,GTTTTATA,0.168 ± 0.13

row,Sequence,PBM 8-mer E-score
1,ACGTGTCT,0.26 ± 0.046
2,ATGTATCC,-0.111 ± 0.0078
3,CTATATCC,0.169 ± 0.018
4,GGAGGGGA,0.244 ± 0.028
5,CTATTTAA,-0.0484 ± 0.012
6,ACATGTAT,0.277 ± 0.0074
7,CGAATCAG,-0.0839 ± 0.076
8,ACGAGATG,-0.00212 ± 0.067
9,CCTGCGAC,-0.0368 ± 0.021
10,AACAGGAA,-0.0894 ± 0.071
11,ACAAGTAG,0.00901 ± 0.018
12,GTTGTTTA,0.247 ± 0.0077
13,AGTATCAG,0.0699 ± 0.071
14,ATCACTTC,0.0342 ± 0.00049
15,GTGCCCAC,-0.0178 ± 0.036
16,CACGAAAC,0.164 ± 0.018
17,AGTGGTAA,0.0408 ± 0.025
18,TGCGCGCA,0.1734 ± 0.0016
19,AATTATCC,0.0373 ± 0.0027
20,CACTATAA,-0.0291 ± 0.0069
21,AGAACGCA,-0.0651 ± 0.016
22,GTGACTAA,0.0929 ± 0.037

row,Sequence,PBM 8-mer E-score
1,GCCCCTCA,0.0361 ± 0.077
2,GGCCCCAC,0.0799 ± 0.062
3,CACATGTG,0.4178 ± 0.00081
4,ATTAATAC,0.256 ± 0.1
5,GTTGATTA,0.25 ± 0.057
6,ACTAGAAC,0.0769 ± 0.048
7,GTTTAGGA,-0.13 ± 0.036
8,GTAATATA,0.255 ± 0.07
9,ACTATCTC,-0.108 ± 0.18
10,TCCGATAA,-0.23 ± 0.14
11,CGGTATCA,-0.1599 ± 0.00081
12,AATGAATG,0.24 ± 0.098
13,ACGTGTAT,0.336 ± 0.015
14,CCCACTTA,0.236 ± 0.023
15,CAGTGGAG,0.0231 ± 0.066
16,CATGGCAG,0.0778 ± 0.016
17,ACTATGAC,0.0953 ± 0.0015
18,ATTATAAC,0.247 ± 0.041
19,ACCCACGC,0.138 ± 0.023
20,CGTACACG,0.134 ± 0.035
